Screening data from PubChem.
A selection: hits, their analogues and other compounds. The true share with any hit is near 18%.
IL1B secr inh: blocks inflammasome-driven IL-1 beta release; activity change, % at 57.5 µM; 360,000 tested, 4.7% active; THP-1 LPS/ATP IL-1B secretion, AlphaLISA, 16 h; active compounds read low; in the data active = activity change below about -50%; inconclusive = mostly about -30% to -49%
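THP-1 cells pretreated 1 hr with compounds (up to 57.5 uM final), then stimulated with LPS (250 ng/mL final) plus ATP (1.25 mM final); secreted IL-1B measured by AlphaLISA after 16 hr, decreased signal indicating inhibition.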
VP16 counter: Gal4-VP16 reporter inhibition counter-screen | Drosophila S2 Gal4-VP16 UAS-luciferase, luminescence, 20 h | Potency, µM (top dose mostly 53.6 µM), inactives show top-dose activity, negative = inhibition, actives largely listed as inhibitors | 310,000 tested, 3.5% active;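 note: Gal4-VP16 expression switched on by copper sulfate through the metallothionein promoter; potency is the fitted concentration of half-maximal effect; nearly all actives have a fitted effect of over 50% in size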
TDP1 cell CPT: growth inhibition of DT40 Tdp1-/-;hTDP1 cells with camptothecin (screen for TDP1 inhibitors); Potency, µM (series often up to 46.2 µM), for the others: at the highest dose activity change, negative = growth inhibition, usual class: inhibitors; 420,000 tested, 12% active; chicken DT40 Tdp1-/-;hTDP1 cells + 20 nM CPT, ATP luminescence, 48 h; note: potency is the fitted concentration of half-maximal effect; nearly all actives have a fitted effect of over 55% in size
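Chicken DT40 Tdp1-/- cells stably complemented with human TDP1 were seeded at 400 cells/well in medium containing 20 nM camptothecin, exposed to pin-transferred compounds, and grown at 37 °C for at least 48 hr. Viability was read as ATP luminescence.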
TDP1 cell noCPT: qHTS for Inhibitors of human tyrosyl-DNA phosphodiesterase 1 (TDP1): qHTS in cells in absence of CPT; 420,000 tested, 15% active; Potency, µM (titrated, usually from 46.2 µM), for inactives: at the top dose activity change, negative = growth inhibition, most hits filed as inhibitors; AID 686978, 2013; DT40 Tdp1-/- hTDP1 cells, no CPT, ATP luminescence, 48 h; note: potency is the fitted concentration of half-maximal effect; nearly all actives have a fitted effect of over 55% in size
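Chicken DT40 Tdp1-/- cells stably complemented with human TDP1 were seeded at 400 cells/well with DMSO in place of 20 nM camptothecin. After compound pinning, cells grew at least 48 hr at 37 °C; viability read by CellTiter-Glo luminescence.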
LDHA inh: inhibitors of human lactate dehydrogenase A. P00338. purified LDHA, NADH/diaphorase-resazurin fluorescence; active compounds read low. activity change, % (values are at about 110 or 230 µM). 480,000 tested, 0.15% active; in the data active = activity change below about -30%; inconclusive = mostly about -25% to -30%;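 note: plate controls were DMSO wells for no effect and wells without enzyme for full effect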
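LDH5 2 nM; NADH 0.06 mM, pyruvate 0.2 mM; 200 mM Tris pH 7.4, EDTA, Tween-20; 5 min RT. Detection: diaphorase 0.133 mg/mL + resazurin 37 µM, fluorescence ex540/em590 at 0 and 20 min; normalized to enzyme-free and DMSO wells.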
RORg inh: blocks mouse ROR gamma transcriptional activity. Potency, µM (series often up to 53.6 µM), for the others: at the top dose activity change, negative = inhibition, usual class: inhibitors. 310,000 tested, 5.4% active. AID 2551. Drosophila S2 Gal4-RORgamma UAS-luciferase reporter, 20 h; note: potency is the fitted concentration of half-maximal effect; nearly all actives have a fitted effect of over 60% in size
Target sequence (P51450 whole entry, looked up, the tested form may be a part): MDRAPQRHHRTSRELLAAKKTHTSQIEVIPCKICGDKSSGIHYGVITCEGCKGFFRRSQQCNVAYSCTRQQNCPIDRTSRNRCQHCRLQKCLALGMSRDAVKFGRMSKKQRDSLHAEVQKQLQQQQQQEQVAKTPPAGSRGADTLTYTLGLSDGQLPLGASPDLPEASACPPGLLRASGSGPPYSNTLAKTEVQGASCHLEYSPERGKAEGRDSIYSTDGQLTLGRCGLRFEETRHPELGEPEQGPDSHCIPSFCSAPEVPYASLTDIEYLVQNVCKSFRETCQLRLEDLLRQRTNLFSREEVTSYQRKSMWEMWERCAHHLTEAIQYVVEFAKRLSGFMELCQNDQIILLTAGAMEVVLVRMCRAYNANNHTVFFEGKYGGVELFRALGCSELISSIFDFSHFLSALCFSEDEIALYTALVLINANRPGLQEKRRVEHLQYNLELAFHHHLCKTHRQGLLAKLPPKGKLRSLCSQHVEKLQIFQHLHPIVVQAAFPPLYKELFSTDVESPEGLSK
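Drosophila S2 cells stably expressing Gal4-DBD/mouse RORγ fusion under metallothionein promoter plus UAS-luciferase; compound 1 h, then 700 uM CuSO4 induction for 20 h at ambient temperature; inhibition read as reduced luminescence.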
* = called active by the depositor; ? = inconclusive; / = no result given. Unless noted, calls come from the whole dose curve; as a rule, active = well fitted curve in the direction sought with a large enough effect; inconclusive = small, poorly fitted or top-dose-only effect, or another doubt; inactive = no such curve, though single readings can be large; an effect the other way counts as inactive or inconclusive. Unless noted, % is set by controls: 0 for no effect and ±100 for the full control effect.

SMILES | IL1B secr inh | VP16 counter | TDP1 cell CPT | TDP1 cell noCPT | LDHA inh | RORg inh
O=C(NC1CCCCC1)C(c1cccc2ccccc12)n1c(=O)c(-c2cc3ccccc3[nH]2)nc2ccccc21 (configuration not stated) | 77 | / | ? | 13µM* | -6 | /
COc1cccc(C(=O)Nc2cccc(-c3cn4c(C)csc4n3)c2)c1OC | / | / | 18µM* | 16µM* | -5 | /
Cc1cc(Cl)c(Cl)cc1S(=O)(=O)Nc1ccccn1 | / | / | / | / | -2 | /
Cc1ccc2c(C)c(CCC(=O)Nc3cc(Cl)ccc3F)c(=O)oc2c1 | / | / | / | / | -1 | /
CC(C)(C)S(=O)(=O)c1cnc2c(-c3ccsc3)cnn2c1N | 39 | -3% | -1% | ? | -3 | 4.5µM*
CCOC(=O)c1ccc(NS(=O)(=O)c2ccc3c(c2)n(C)c(=O)n3C)cc1 | -4 | ? | 21µM* | 18µM* | 1 | 25%
O=c1cc(CSc2nnnn2-c2ccccc2)[nH]n1-c1ccc(Cl)cc1 | / | / | / | / | 0 | /
COc1ccc(-c2nn(-c3ccccc3)cc2C2=NN(S(C)(=O)=O)C(c3cccs3)C2)cc1 (configuration not stated) | / | / | / | / | 0 | /
CC(C)CC(NS(=O)(=O)c1ccccc1)C(=O)O (configuration not stated) | -8 | 4% | -22% | -7% | 0 | -33%
CCC(=O)N1CCCc2cc(S(=O)(=O)N3CCN(c4ccccn4)CC3)ccc21 | -16 | 6% | ? | 21µM* | 9 | 33%
CCN(CCCNC(=O)c1cc2cc3ccc(OC)cc3nc2s1)c1ccccc1 | / | / | 16µM* | 21µM* | -3 | /
CC(C)(C)c1csc(NC(=O)Cc2ccc(S(=O)(=O)N3CCOCC3)s2)n1 | ? | / | ? | 15µM* | 0 | /
CCCCOC(=O)CNc1nc(-c2ccccc2)c2cc(C)ccc2n1 | / | / | / | / | -6 | /
COC(=O)c1c(NC(=S)Nc2cc(OC)c(Cl)cc2OC)sc2c1CCCCC2 | 38 | ? | 5% | -2% | 1 | 17%
COc1ccccc1/C=C(/C(=O)OCC(=O)Nc1ccccc1C(C)C)c1ccccc1 | -11 | 1% | ? | 21µM* | 0 | -12%
CSc1ccc(/C=C/C(=O)c2cc(C)sc2C)cc1 | / | / | / | / | 0 | /
CCOC(=O)c1nc(N(C)c2cc(C)ccc2C)c2ccccc2n1 | / | / | / | / | -3 | /
N#C/C(=C\c1c[nH]c2ccccc12)C(N)=O | -15 | -7% | ? | ? | 0 | 5%
O=C(CC1C(=O)NC2CCCCC2N1C(=O)c1ccc([N+](=O)[O-])cc1)Nc1ccccc1 (configuration not stated) | 10 | -1% | ? | 16µM* | -6 | 3%
Cc1nc(-c2ccc(S(=O)(=O)Nc3ccc(C)c(Cl)c3)cc2)co1 | / | / | / | / | 3 | /
C[C@H]1CN([C@@H](C)CO)S(=O)(=O)c2ccc(C#Cc3ccccn3)cc2O[C@@H]1CN(C)C(=O)C1CC1 | -3 | / | ? | 16µM* | 1 | /
CCCCC(=O)Nc1ccc(NC(=S)NC(=O)c2ccco2)cc1OC | -2 | 0% | 13% | -3% | -4 | 10%
CC1Cc2ccccc2N1C(=O)CO/N=C/c1ccccc1OC(F)F (configuration not stated) | -29 | 0% | ? | 21µM* | -2 | 21%
COC(=O)c1[nH]c2cc(OC)ccc2c1NC(=O)CCN1CCN(c2ccccc2)CC1 | -14 | 16% | ? | ? | -12 | 12%
O=C(Nc1ccc(Cl)cc1)c1ccc2c(=O)n3c(nc2c1)CCCCC3 | 29 | 8% | ? | ? | -5 | 22%
c1ccc(Cc2ccc(OCCCNC3CCCC3)cc2)cc1 | / | -14% | / | / | / | -35%
Cc1ccc2c(Cl)c(C(=O)N/N=C/c3cccn3C)sc2c1 | 2 | 1.6µM* | 8.2µM* | 8.2µM* | -1 | 1.3µM*
CCC(C)(C(=O)NC1CCCCC1)N(Cc1cccs1)C(=O)c1ccc2c(c1)OCO2 (configuration not stated) | / | / | / | / | 0 | /
CN(C)CCNC(=O)c1cccc2[nH]c(-c3ccncc3)nc12 | -82* | / | 13µM* | 13µM* | 5 | /
Cc1nn(-c2cc(N3CCN(C(=O)C(C)(C)C)CC3)ccc2[N+](=O)[O-])c(=O)c2ccccc12 | / | / | / | / | 1 | /
